Experimental data as given in PMC5540273 (PLoS ONE, 2017).

Test system: T1, YANK2
T1 construct: gene STK32B
Conditions: concentration: 1 μM, replicates: in singlicate; n = 1
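Further: KINOMEscan kinase panel screen.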

Row | SMILES | %Inh [%]
1 | CCn1c(-c2nonc2N)nc2c(C#CC(C)(C)O)ncc(OCCCCN)c21.O=C(O)C(F)(F)F.O=C(O)C(F)(F)F [GSK507274] | 0
2 | COc1cc2c(cc1OCCN1CCNCC1)ncc1c3ccc(C#N)cc3[nH]c21 | 0
3 | COc1cccc(C(=O)Nc2cccc(Oc3ccc4nc(NC(=O)C5CC5)cn4n3)c2)c1 | 0
4 | FC(F)(F)c1ccc(/C=C/c2cncnc2Nc2ccc3[nH]c(Cc4ccccc4)nc3c2)cc1 [GW709199] | 0
5 | Cc1cccc(Nc2nc(N[C@H]3CCNC3)ncc2C(N)=O)c1.Cl [GSK2197149] | 0
6 | NCCCC(NC(=O)c1cc(Br)c(-c2ccnc3[nH]ccc23)s1)c1ccccc1.O=C(O)C(F)(F)F.O=C(O)C(F)(F)F (centres unmarked) [GSK1287544] | 0
7 | CC(C)(C)c1ccc2nccc(Nc3cccc(O)c3)c2c1 [GW856795] | 0
8 | c1ccc(-c2n[nH]cc2Nc2ccnc3ccccc23)nc1 [GW694077] | 0
9 | COc1cccc(NC(=O)NC2CCN(c3ccnc(Nc4cc(OC)c(OC)c(OC)c4)n3)C2)c1 (centres unmarked) [GSK1379763] | 0
10 | COC(=O)Nc1nc2ccc(Oc3ccc(NC(=O)Nc4cc(C(F)(F)F)ccc4F)cc3)cc2n1C.Cl [GW692089] | 19
11 | COc1cccc(C2=C(Nc3ccc(Cl)c(C(=O)O)c3)C(=O)NC2=O)c1 [SB-390769] | 7
12 | COc1cc(Nc2nccc(-c3c(-c4cccc(NC(=O)c5c(F)cccc5F)c4)nn4ccccc34)n2)cc(OC)c1OC [GSK323521] | 0
13 | Cn1cc(-c2[nH]c3cc(NC(=O)[C@H](N)C4CCCCC4)cc4c3c2C=NNC4=O)cn1 | 0
14 | Nc1ncc(-c2cccnc2)c2scc(-c3ccc4c(c3)CCN4C(=O)Cc3ccccc3)c12 [GSK683281] | 10
15 | CCCCc1nn2ncccc2c1-c1ccnc(Nc2ccc(N3CCN(C)CC3)cc2)n1 [GW684941] | 74
16 | O=C(Nc1n[nH]c2cc(-c3ccoc3)ccc12)C1CC1 [SB-738481] | 0
17 | Cl.c1ccc(-c2ccc3c(Nc4ccc5[nH]ncc5c4)ccnc3c2)nc1 [GW440137] | 1
18 | Cn1cc(-c2ccc3c(c2)CCN3C(=O)Cc2cccc(Cl)c2)c2c(N)ncnc21 [GSK2606590] | 0
19 | COc1cccc(-c2ccc3c(NC(=O)C4CC4)n[nH]c3n2)c1 [SB-710903] | 2
20 | Nc1ncc(-c2ccc3nccc(-c4ccncc4)c3c2)cc1S(=O)(=O)N1CCOCC1 [GSK1627798] | 0
21 | COc1cc(Nc2nccc(N3CCC(NC(=O)Nc4cccc(C(C)=O)c4)C3)n2)cc(OC)c1OC (centres unmarked) [GSK1379753] | 0
22 | COCCOCCOc1cc2ncc3c4ccc(C#N)cc4[nH]c3c2cc1OC | 0
23 | COc1ccc(Nc2nccc(NCCNC(=O)c3cc4ccccc4s3)n2)cc1 [GSK1379896] | 0
24 | COC(=O)Nc1nc2cc(Oc3ccc(NC(=O)Nc4cc(C(F)(F)F)ccc4F)cn3)ccc2[nH]1.Cl.Cl [GW681170] | 16
25 | O=C(Nc1n[nH]c2nc(-c3ccc(O)cc3)ccc12)C1CC1 [SB-710363] | 0

Test system: T2, YANK3
T2 construct: gene STK32C
Conditions: concentration: 1 μM, replicates: in singlicate; n = 1

Row | SMILES | %Inh [%]
26 | Nc1n[nH]c2cnc(-c3ccccc3)cc12 [SB-642124] | 17
27 | CN(c1ccc(NC(=O)Nc2cc(C(F)(F)F)ccc2F)cc1)c1ccnc(Nc2ccc(S(N)(=O)=O)cc2)n1 [GW809893] | 17
28 | CC(C)c1nc(-c2cccc(NS(=O)(=O)c3c(F)cccc3F)c2F)c(-c2ccnc(Nc3ccc(N4CCOCC4)nc3)n2)s1 [GSK2008607] | 1
29 | O=C(Nc1cccc(-c2nn3ncccc3c2-c2ccnc(Nc3ccccc3)n2)c1)c1c(F)cccc1F [GSK198271] | 18
30 | O=C(Nc1ccccc1F)NC1CCN(c2ccnc(Nc3ccc(F)cc3)n2)CC1 [GSK1379800] | 1
31 | Cl.c1ccc(-c2ccc3c(Nc4ccc5[nH]ccc5c4)ccnc3c2)nc1 [GW440138] | 0
32 | COc1ccc(CNC(=O)NC2CCN(c3ccnc(Nc4ccc(F)cc4)n3)CC2)cc1 [GSK1379788] | 0
33 | CN(C)Cc1ccc(-c2ccc3c(Nc4ccc(Oc5ccccn5)cc4)ccnc3c2)o1 [GW567148] | 20
34 | CNC(=O)c1ccccc1Nc1nc(Nc2ccc(N3CCOCC3)cc2)ncc1Cl.Cl [GSK1576028] | 24
35 | CCS(=O)(=O)c1ccc(OC)c(Nc2nccc(-c3c(-c4cccc(NC(=O)c5c(F)cccc5F)c4)nn4ncccc34)n2)c1 [GSK326180] | 24
36 | c1ccc(Oc2ccc(Nc3ccnc4cc(-c5ccc(CNCCN6CCOCC6)o5)ccc34)cc2)nc1 [GW567145] | 32
37 | Cc1ccc(C)c(NC(=O)NC2CCN(c3ccnc(Nc4ccc(F)cc4)n3)C2)c1 (centres unmarked) [GSK1379720] | 28
38 | CCn1c(-c2nonc2N)nc2c(C#CC(C)(C)O)ncc(OCCCCN)c21.O=C(O)C(F)(F)F.O=C(O)C(F)(F)F [GSK507274] | 24
39 | COc1cc2c(cc1OCCN1CCNCC1)ncc1c3ccc(C#N)cc3[nH]c21 | 0
40 | COc1cccc(C(=O)Nc2cccc(Oc3ccc4nc(NC(=O)C5CC5)cn4n3)c2)c1 | 0
41 | FC(F)(F)c1ccc(/C=C/c2cncnc2Nc2ccc3[nH]c(Cc4ccccc4)nc3c2)cc1 [GW709199] | 0
42 | Cc1cccc(Nc2nc(N[C@H]3CCNC3)ncc2C(N)=O)c1.Cl [GSK2197149] | 18
43 | NCCCC(NC(=O)c1cc(Br)c(-c2ccnc3[nH]ccc23)s1)c1ccccc1.O=C(O)C(F)(F)F.O=C(O)C(F)(F)F (centres unmarked) [GSK1287544] | 0
44 | CC(C)(C)c1ccc2nccc(Nc3cccc(O)c3)c2c1 [GW856795] | 0

Row | SMILES | %Inh [%]
45 | c1ccc(-c2n[nH]cc2Nc2ccnc3ccccc23)nc1 [GW694077] | 0
46 | COc1cccc(NC(=O)NC2CCN(c3ccnc(Nc4cc(OC)c(OC)c(OC)c4)n3)C2)c1 (centres unmarked) [GSK1379763] | 4
47 | COC(=O)Nc1nc2ccc(Oc3ccc(NC(=O)Nc4cc(C(F)(F)F)ccc4F)cc3)cc2n1C.Cl [GW692089] | 0
48 | COc1cccc(C2=C(Nc3ccc(Cl)c(C(=O)O)c3)C(=O)NC2=O)c1 [SB-390769] | 0
49 | COc1cc(Nc2nccc(-c3c(-c4cccc(NC(=O)c5c(F)cccc5F)c4)nn4ccccc34)n2)cc(OC)c1OC [GSK323521] | 14
50 | Cn1cc(-c2[nH]c3cc(NC(=O)[C@H](N)C4CCCCC4)cc4c3c2C=NNC4=O)cn1 | 0
51 | Nc1ncc(-c2cccnc2)c2scc(-c3ccc4c(c3)CCN4C(=O)Cc3ccccc3)c12 [GSK683281] | 29
52 | CCCCc1nn2ncccc2c1-c1ccnc(Nc2ccc(N3CCN(C)CC3)cc2)n1 [GW684941] | 25
53 | O=C(Nc1n[nH]c2cc(-c3ccoc3)ccc12)C1CC1 [SB-738481] | 0
54 | Cl.c1ccc(-c2ccc3c(Nc4ccc5[nH]ncc5c4)ccnc3c2)nc1 [GW440137] | 7
55 | Cn1cc(-c2ccc3c(c2)CCN3C(=O)Cc2cccc(Cl)c2)c2c(N)ncnc21 [GSK2606590] | 21
56 | COc1cccc(-c2ccc3c(NC(=O)C4CC4)n[nH]c3n2)c1 [SB-710903] | 0
57 | Nc1ncc(-c2ccc3nccc(-c4ccncc4)c3c2)cc1S(=O)(=O)N1CCOCC1 [GSK1627798] | 22
58 | COc1cc(Nc2nccc(N3CCC(NC(=O)Nc4cccc(C(C)=O)c4)C3)n2)cc(OC)c1OC (centres unmarked) [GSK1379753] | 0
59 | COCCOCCOc1cc2ncc3c4ccc(C#N)cc4[nH]c3c2cc1OC | 0
60 | COc1ccc(Nc2nccc(NCCNC(=O)c3cc4ccccc4s3)n2)cc1 [GSK1379896] | 0
61 | COC(=O)Nc1nc2cc(Oc3ccc(NC(=O)Nc4cc(C(F)(F)F)ccc4F)cn3)ccc2[nH]1.Cl.Cl [GW681170] | 0
62 | O=C(Nc1n[nH]c2nc(-c3ccc(O)cc3)ccc12)C1CC1 [SB-710363] | 0
